This is an account of results in PubChem BioAssay AID2384 (Southern Research Specialized Biocontainment Screening …, 2010).

Usually inhibition stands for the change of the read-out against control, counted positive when it falls.

Screen size: about 2,300 compounds; about 1,100 (48%) were called active. The set was probably picked from earlier hits. The list shows a part of the results. Measured potencies and affinities stand elsewhere. Unmarked numbers belong to inactive results. How the calls were made is not given here.

The nature of this assay: inhibitors in S. typhi counter-screen strain, dose response, counter-screen for PhoP regulon inhibitor project, fluorescence, 4 h (AID 2384). The note with it: S. typhi GFP reporter counter-screen; series mostly up to 150 µM; inhibition: at the top concentration. In general terms: The purpose of a counterscreen is to sort out artefacts and off-target activity.
As to `CCOc1ccc(Cl)cc1/C=N/O`, the “inhibition” value is 26%.

For `COc1ccccc1/C=C/C(=O)Nc1cccc(C(C)=O)c1`, the “inhibition” value was 33.4%.

In the case of `COc1ccc2c(c1)CC1(CN2C)C(=O)NC(=O)N(CCc2ccccc2)C1=O` (stereo not drawn), the “inhibition” value is 21.6%.

On to `CCOC(=O)c1nc2cc3n(c(CC(C)C)c-2c1C)CC(C)=C3C`, for which the “inhibition” value is 35.8%.

Regarding `CC(C)Oc1ccc(N2CC(C(=O)Nc3ccccc3F)CC2=O)cc1` (stereo not drawn), the “inhibition” value is 4.81%.

In the case of `CCOC(=O)c1ccc(N2Cc3ccccc3C2=NC(=O)c2cccc([N+](=O)[O-])c2)cc1`, the “inhibition” value was -24.8%.

For the compound `CCOc1ccc(N2CC(C(=O)OCC(=O)NCc3ccccc3)CC2=O)cc1` (stereo not drawn), the “inhibition” value is 10.8%.

`COc1ccc2nc(NC(=O)C3CC(=O)N(c4ccccc4)C3)sc2c1` (stereo not drawn): the “inhibition” value is -6.56%.

Consider `COc1ccc(Nc2c3c(nc4ccc(C)cc24)CCC3)cc1`, for which the “inhibition” value was 19%.

Turning to `COc1cccc(-c2ccc(SCc3ccccn3)nn2)c1`, the “inhibition” value is 0.91%.

`COc1ccccc1-c1nc(C(F)(F)F)c(OC)o1`: the “inhibition” value was -18.3%.

For the compound `Cc1cc(C)cc(NC(=O)CSc2nnc(CNC(=O)c3cccs3)o2)c1`, the “inhibition” value is -13.1%.

As for `Cc1ccc(CSc2nc3c(c(=O)[nH]2)CCC3)cc1`, the “inhibition” value is 2.42%.

`COc1cc(CNCCCN2CCOCC2)c(Br)cc1OCC(=O)Nc1ccccc1C`: the “inhibition” value is 30.8%.

For `Cc1ccc(C)c(OCC(=O)Nc2cccc(C(=O)O)c2)c1C`, the “inhibition” value is 8.53%.

`Fc1cccc(Cl)c1CSc1ccc(-c2ccco2)nn1`: the “inhibition” value was -38.2%.

Consider `Cc1cccc(CSCCNC(=O)COc2ccc(Cl)cc2)c1`, for which the “inhibition” value is 7.31%.

`CCC(Oc1ccccc1)C(=O)Nc1nnc(S(=O)(=O)N2CCCCC2)s1` (stereo not drawn): the “inhibition” value is -24.2%.

On to `ON=C1/C(=N\O)CC2(C/C1=N/O)OCCO2`, for which the “inhibition” value was 9.69%.

Turning to `O=C(NCCOc1ccccc1)c1ncn[nH]1`, the “inhibition” value was 21.1%.

On to `CC(C)(C)c1ccc(OCCNC(=S)Nc2ccccc2)cc1`, for which the “inhibition” value was -4.71%.

Consider `O=C(O)COc1ccccc1/C=N/NC(=O)c1cccc(S(=O)(=O)N2CCOCC2)c1`, for which the “inhibition” value was -4.06%.

For `O=C(N/N=C/c1cccnc1)c1ccc([N+](=O)[O-])cc1Cl`, the “inhibition” value is 18.8%.

With `Cc1noc(C)c1S(=O)(=O)N1CCC(Cc2ccccc2)CC1`, the “inhibition” value was -13.9%.

With `O=C(N/N=C/c1ccco1)c1cccc(NC(=O)c2cccc(Cl)c2)c1`, the “inhibition” value was -0.93%.

As to `O=[N+]([O-])c1ccc2oc(C3CCCCC3)nc2c1`, the “inhibition” value was 0%.

For `Cc1cccc(C(=O)NCCC(=O)Nc2ccc(F)c([N+](=O)[O-])c2)c1`, the “inhibition” value was 21.8%.

As to `CC(C)=CCN1CCN(Cc2nc(-c3ccccc3)cs2)CC1CCO` (stereo not drawn), the “inhibition” value is 6.37%.

On to `CCO[C@H]1OC(C(=O)O)=C[C@@H](c2ccccc2)[C@@H]1CCCO`, for which the “inhibition” value is 1.28%.

Regarding `Cc1cccc2cc(C(c3nnnn3Cc3ccccc3)N3CCN(C)CC3)c(=O)[nH]c12` (stereo not drawn), the “inhibition” value is 6.04%.

As to `O=C(NC1=NCCS1)c1cccc2ccccc12`, the “inhibition” value is -9.46%.

Turning to `O=C1CCCC2=C1C(c1ccncc1)Nc1ccccc1N2` (stereo not drawn), the “inhibition” value is -4.56%.

Regarding `CCn1nnnc1NCc1cccc(Cl)c1`, the “inhibition” value is -8.55%.

Regarding `Clc1ccc(Nc2nc(C3CC3)cs2)cc1`, the “inhibition” value was 16.3%.

Take `CCN(CC(=O)Nc1ccc(C(=O)OC)cc1)C1CCCCC1`: the “inhibition” value is 15.5%.

With `CC(c1ccccc1)(c1ccccc1)c1ccncc1`, the “inhibition” value is -5.37%.

For `COc1ccc(C2C(C(=O)NCc3cccnc3)c3ccccc3C(=O)N2C)cc1OC` (stereo not drawn), the “inhibition” value was 13%.

As for `C1=Nc2ccccc2CN1c1ccccc1`, the “inhibition” value was 30.4%.

For `Cc1cc(C(=O)Nc2cccnc2)on1`, the “inhibition” value is -13.8%.

Consider `CCC(Sc1nc2ccncc2[nH]1)C(=O)Nc1ccc(C)c(Cl)c1` (stereo not drawn), for which the “inhibition” value is -0.03%.

On to `CCCCNC(=O)CCC(=O)Nc1ccc2nc(N3CCC(C)CC3)cc(C)c2c1`, for which the “inhibition” value is -2.01%.

Regarding `Cc1cc(N2CCN(C3CCCCC3)CC2)nc2cccc(O)c12`, the “inhibition” value is 21.7%.

With `COc1cccc2[nH]c3c(N4CCN(Cc5ccc6c(c5)OCO6)CC4)ncnc3c12`, the “inhibition” value was 29.9%.

For the compound `CCn1c(O)c(N=NC(=O)CNC(=O)/C=C/c2ccco2)c2ccccc21`, the “inhibition” value was -2.56%.

On to `COc1ccc2[nH]cc(C(=O)CCl)c2c1`, for which the “inhibition” value is 12%.

Consider `Cc1ccc(C)c(OCc2ccc(C(=O)NN)o2)c1`, for which the “inhibition” value was 1.74%.

Turning to `Cc1nc(-c2ccc(C(=O)N3CCOCC3)cc2)cs1`, the “inhibition” value is 0.47%.

As to `Cn1ncc(N=Cc2ccccc2O)c1C(=O)N1CCOCC1`, the “inhibition” value was 9.29%.

Regarding `O=C(NC1CCCCC1)c1ccc(S(=O)(=O)NCc2cccnc2)cc1`, the “inhibition” value is -16.9%.

For `O=C(Cc1ccc(F)cc1)NC1CCCC1`, the “inhibition” value is 9.26%.

As to `CCOc1ccc(OCCSc2nc3ccccc3[nH]2)cc1`, the “inhibition” value is 2.54%.

With `CCOc1ccc(NC(=S)Nc2cc(C)[nH]n2)cc1`, the “inhibition” value was 4.04%.

Turning to `O=S(=O)(Nc1ncccn1)c1ccc(NC(=S)Nc2cccc(Cl)c2)cc1`, the “inhibition” value was -59.1%.

Consider `Cc1cc(NS(=O)(=O)c2ccc(NC(=S)NC(=O)c3cccnc3)cc2)no1`, for which the “inhibition” value was 2.76%.

Turning to `Cc1ccc(NC(=O)OCc2cccs2)cc1`, the “inhibition” value was 25.9%.

With `CC1CCCC(NC(=O)COC(=O)Cc2c[nH]c3ccccc23)C1C` (stereo not drawn), the “inhibition” value was 6.25%.

As for `Cc1ccc(-c2c(C)n([O-])c3c([n+]2=O)CCCC3)o1`, the “inhibition” value is 12.3%.

Regarding `COc1ccccc1OCc1nnc(SCC(=O)NCc2ccco2)n1Cc1ccco1`, the “inhibition” value was -6.42%.
